{"source": "PubChem BioAssay", "key": {"[1]": {"assay": "StAR promoter reporter inhibitors, counter-screen for LRH-1 inverse agonist project, cell-based, luminescence, high throughput (AID 651611; in the data active means inhibition above about 28%)", "details": "StAR promoter luciferase reporter counterscreen, at 3.6 µM, hits give high values"}, "[2]": {"target": "Nuclear receptor subfamily 5 group A member 2 (Homo sapiens) (UniProt O00482)", "sequence (O00482 whole entry, looked up)": "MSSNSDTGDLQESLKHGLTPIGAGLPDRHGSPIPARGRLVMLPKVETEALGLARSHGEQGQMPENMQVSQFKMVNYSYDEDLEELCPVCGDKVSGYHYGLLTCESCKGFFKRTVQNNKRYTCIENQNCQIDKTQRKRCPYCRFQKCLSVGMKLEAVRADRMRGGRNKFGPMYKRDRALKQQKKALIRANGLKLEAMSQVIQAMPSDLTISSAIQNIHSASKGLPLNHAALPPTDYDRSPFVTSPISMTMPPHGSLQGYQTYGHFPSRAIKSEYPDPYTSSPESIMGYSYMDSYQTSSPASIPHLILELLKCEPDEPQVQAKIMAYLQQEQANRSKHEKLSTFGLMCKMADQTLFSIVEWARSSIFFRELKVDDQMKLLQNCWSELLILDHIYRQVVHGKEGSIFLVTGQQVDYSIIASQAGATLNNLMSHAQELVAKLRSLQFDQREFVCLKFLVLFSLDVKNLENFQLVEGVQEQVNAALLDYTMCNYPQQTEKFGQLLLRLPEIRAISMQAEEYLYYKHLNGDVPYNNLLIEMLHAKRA", "assay": "LRH-1 (NR5A2) inverse agonists, retest, confirmation, cell-based, luminescence (AID 651613; in the data active means inhibition above about 42%;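 further: HEK293T cells co-transfected with LRH-1 and StAR promoter luciferase reporter; 0% = vehicle wells and 100% = parental cells lacking receptor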)", "details": "cell-based LRH-1 luciferase reporter, inverse agonism; at 3.6 µM; hits give high values"}, "[3]": {"target": "Steroidogenic factor 1 (Homo sapiens) (UniProt Q13285)", "sequence (Q13285 whole entry, looked up)": "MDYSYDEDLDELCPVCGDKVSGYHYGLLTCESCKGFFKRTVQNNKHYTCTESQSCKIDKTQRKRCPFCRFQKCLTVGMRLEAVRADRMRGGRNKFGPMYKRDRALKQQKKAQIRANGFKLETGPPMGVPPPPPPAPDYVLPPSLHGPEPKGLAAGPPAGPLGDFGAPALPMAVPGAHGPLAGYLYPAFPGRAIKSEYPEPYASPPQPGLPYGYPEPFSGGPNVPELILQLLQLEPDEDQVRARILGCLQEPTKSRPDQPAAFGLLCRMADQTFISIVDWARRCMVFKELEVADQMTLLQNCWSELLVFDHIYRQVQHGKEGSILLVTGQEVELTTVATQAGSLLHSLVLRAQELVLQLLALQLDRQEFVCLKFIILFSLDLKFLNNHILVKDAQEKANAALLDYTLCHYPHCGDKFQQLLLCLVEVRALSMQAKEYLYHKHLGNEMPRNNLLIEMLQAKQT", "assay": "SF1 (NR5A1) inverse agonists, counter-screen for LRH-1 inverse agonist project, cell-based, luminescence, high throughput (AID 651614);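 further: cells cotransfected with StAR promoter reporter and SF1 expression vector; 0% = vehicle on cells with receptor and 100% = vehicle on cells lacking receptor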", "details": "cell-based SF1 luciferase reporter, at 3.6 µM, hits give high values"}, "[4]": {"assay": "VP16 transactivation reporter inhibitors, counter-screen for LRH-1 inverse agonist project, cell-based, luminescence, high throughput (AID 651615; in the data active means inhibition above about 33%)", "details": "Gal4-VP16 luciferase reporter cells, at 3.6 µM, hits give high values"}}, "note": "Unmarked numbers belong to inactive results. Activity calls are given as the source filed them. Unless noted, no stated cut-off is given here; in the data, active means inhibition above about 44%; inactive means the rest."}
{"compound": "O=[N+]([O-])c1cc(F)c(N2CCCCCC2)cc1N1CCNCC1", "values": [{"measurement": "inhibition", "setting": "[1]", "result": 14.3, "unit": "%"}, {"measurement": "inhibition", "setting": "[2]", "result": "54.1% (active)"}, {"measurement": "inhibition", "setting": "[3]", "result": "54.7% (active)"}, {"measurement": "inhibition", "setting": "[4]", "result": 9.46, "unit": "%"}]}
{"compound": "N#CCCn1cc(C(=O)Nc2ccc([N+](=O)[O-])cc2)c(-c2ccccc2)n1", "values": [{"measurement": "inhibition", "setting": "[1]", "result": 7.58, "unit": "%"}, {"measurement": "inhibition", "setting": "[2]", "result": 35.3, "unit": "%"}, {"measurement": "inhibition", "setting": "[3]", "result": 41.5, "unit": "%"}, {"measurement": "inhibition", "setting": "[4]", "result": 15.5, "unit": "%"}]}
{"compound": "Cn1cc(NC(=O)CCl)cn1", "values": [{"measurement": "inhibition", "setting": "[1]", "result": "41% (active)"}, {"measurement": "inhibition", "setting": "[2]", "result": "61.9% (active)"}, {"measurement": "inhibition", "setting": "[3]", "result": "61.2% (active)"}, {"measurement": "inhibition", "setting": "[4]", "result": -18.7, "unit": "%"}]}
{"compound": "CC(C)N(C(=O)CCl)c1ccccc1", "values": [{"measurement": "inhibition", "setting": "[1]", "result": 19.8, "unit": "%"}, {"measurement": "inhibition", "setting": "[2]", "result": "54.8% (active)"}, {"measurement": "inhibition", "setting": "[3]", "result": "51.7% (active)"}, {"measurement": "inhibition", "setting": "[4]", "result": -6.55, "unit": "%"}]}
{"compound": "CC1=C(O)C(=O)C=C2C1=CC=C1C2(C)CCC2(C)C3CC(C)(C(=O)O)CCC3(C)CCC12C", "note": "(stereo unspecified)", "values": [{"measurement": "inhibition", "setting": "[1]", "result": "91.6% (active)"}, {"measurement": "inhibition", "setting": "[2]", "result": "106% (active)"}, {"measurement": "inhibition", "setting": "[3]", "result": "96.7% (active)"}, {"measurement": "inhibition", "setting": "[4]", "result": "89.5% (active)"}]}
{"compound": "CCC(C)N1C(=O)/C(=C\\c2ccc(N3CCCCCC3)cc2)C(=O)NC1=S", "note": "(stereo unspecified)", "values": [{"measurement": "inhibition", "setting": "[1]", "result": 1.31, "unit": "%"}, {"measurement": "inhibition", "setting": "[2]", "result": "58.9% (active)"}, {"measurement": "inhibition", "setting": "[3]", "result": 40.2, "unit": "%"}, {"measurement": "inhibition", "setting": "[4]", "result": -2.53, "unit": "%"}]}
{"compound": "CCOC(=O)[C@]12Cc3cc(Cl)ccc3[C@H]1N(C1CCCCC1)C(=O)c1ccccc12", "values": [{"measurement": "inhibition", "setting": "[1]", "result": "80.2% (active)"}, {"measurement": "inhibition", "setting": "[2]", "result": "107% (active)"}, {"measurement": "inhibition", "setting": "[3]", "result": "89.1% (active)"}, {"measurement": "inhibition", "setting": "[4]", "result": "92.8% (active)"}]}
{"compound": "NC(Cc1ccc(F)cc1)c1csc(Nc2ncccn2)n1", "note": "(stereo unspecified)", "values": [{"measurement": "inhibition", "setting": "[1]", "result": "40.1% (active)"}, {"measurement": "inhibition", "setting": "[2]", "result": "43.3% (active)"}, {"measurement": "inhibition", "setting": "[3]", "result": 38.9, "unit": "%"}, {"measurement": "inhibition", "setting": "[4]", "result": "49.8% (active)"}]}
{"compound": "N#Cc1ccc2nc(-c3ccc(CN4CCC(n5c(=O)[nH]c6ccccc65)CC4)cc3)c(-c3ccccc3)nc2c1", "values": [{"measurement": "inhibition", "setting": "[1]", "result": "43.8% (active)"}, {"measurement": "inhibition", "setting": "[2]", "result": "44% (active)"}, {"measurement": "inhibition", "setting": "[3]", "result": "43.2% (active)"}, {"measurement": "inhibition", "setting": "[4]", "result": 27.1, "unit": "%"}]}
